Results on two compounds are retold here after PubChem BioAssay.

Inconclusive results are not listed. Activity calls are given as the source filed them. Unless noted, cut-off not given; nearly all actives show AC50 up to about 26 µM.

Assay [1] can be described thus: viability loss in pontine glioma line – cell-based, SU-DIPG-XVII, MIPE5.0, CellTiter-Glo, qHTS, dose response (AID 1347060).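 Further: cells exposed to compound for 48 hours before viability readout.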 Particulars: CellTiter-Glo ATP luminescence.
Assay [2] can be described thus: viability loss in pontine glioma line – cell-based, SU-DIPG-XIII, MIPE5.0, CellTiter-Glo, qHTS, dose response (AID 1347064; cut-off not given, nearly all actives have AC50 up to about 23 µM;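 further: cells exposed to compound for 48 hours before the viability read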). Conditions: CellTiter-Glo ATP luminescence.
Assay [3] can be described thus: viability loss in pontine glioma line – cell-based, SU-DIPG-XXV, MIPE5.0, CellTiter-Glo, qHTS, dose response (AID 1347065).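 Further: cells exposed to compound for 48 hours before ATP readout.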 Particulars: CellTiter-Glo ATP luminescence.
Assay [4] can be described thus: JHH-DIPG-1 glioma cell viability, MIPE5.0 library, CellTiter-Glo luminescence, qHTS (AID 1347067).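 Further: cells exposed to compound for 48 hours before readout.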 Particulars: JHH-DIPG-1 glioma viability, CellTiter-Glo ATP luminescence.
Assay [5] is described as follows: growth inhibition of DIPG cells – cell-based, MIPE5.0 library, qHTS (AID 1347068; cut-off not given, nearly all actives have IC50 up to about 30 µM;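 on IC50: cells exposed to compound for 48 hours before viability readout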). Conditions: SU-DIPG-XXV viability.
The nature of assay [6]: viability loss with induced miR-34 in A549 – imaging, A549 dox-inducible miR-34, nuclei and caspase counts, primary screen (AID 1347080;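 active means compounds whose cell count with miR-34 switched on is under 0.7 times the count with it off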). Particulars: A549 miR-34 inducible, Hoechst nuclei count, 48 h.
Assay [7] can be described thus: MELAS cybrid and Rieske KO viability enhancers – cell-based, MELAS cybrids, Rieske KO mouse fibroblasts, CellTiter-Glo, primary screen (AID 1508586;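 active means mean z-score across replicates of 1.96 or higher in either the MELAS or the Rieske mutant cell line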;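 further: z relative to plate mean and SD of compound and empty wells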). Conditions: low glucose.

`COc1ccc(S(=O)(=O)N(CCO)c2ccccc2CN(C)C/C=C/c2ccc(Cl)cc2)cc1`: the AC50 is 18.6 µM (active) in assay [1], 7.42 µM (active) in assay [2], 16.6 µM (active) in assay [3] and 10.5 µM (active) in assay [4]. In addition, the concentration for half-maximal inhibition (IC50) in assay [5] was 18.6 µM (active).
In the case of `CN(C)c1ccc(-c2nc3ncc(Cl)c(N4CCN(CC(=O)Nc5nccs5)CC4)c3[nH]2)cc1`, the AC50 in assay [1] was 2.29 µM (active); in assay [2] it was 7.23 µM (active); in assay [3], 3.23 µM (active); in assay [4] it was 2.29 µM (active). Further, in assay [5], the compound was classed as inactive. In addition, the fold change in assay [6] (stronger effect = lower value, cell number ratio, induced over uninduced) is 1.06 (inactive); in assay [6] (measured here: relative caspase fold change +Dox/-Dox) it was 0.825. The cell count in assay [6] (measured here: total cells with miR-34 induction, stronger effect = lower value) is 2120; in assay [6] (measured here: total cells without miR-34 induction), 2000. Further, the z-score is 2.54 (active) in assay [7] (MELAS cybrid survival, CellTiter-Glo 48 h, stronger effect = higher value) and -0.697 in assay [7] (Rieske KO mouse fibroblast survival, CellTiter-Glo 72 h).
